Experiment [1] in a line: NCI Yeast Anticancer Drug Screen. Data for the rad50 strain (AID 155).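 Further: 0% = growth of vehicle-only cultures of the same strain.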 Conditions: S. cerevisiae rad50 strain growth inhibition, stronger effect = higher value. The procedure, abridged:
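Growth of the mutant yeast was measured after compound exposure and referenced to vehicle-treated cultures.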

Experiment [2] is described as follows: NCI Yeast Anticancer Drug Screen. Data for the mec2-1 strain (AID 157). The settings on record: S. cerevisiae mec2-1 strain, stronger effect = higher value. The essentials:
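Vehicle-treated cultures served as reference for growth inhibition of compound-exposed mec2-1 yeast.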

Experiment [3] in a line: NCI Yeast Anticancer Drug Screen. Data for the sgs1 mgt1 strain (AID 161).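 Further: 0% = growth of cultures given vehicle only.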 The settings on record: S. cerevisiae sgs1 mgt1 strain, stronger effect = higher value. The essentials: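 Test agents were incubated with a DNA-repair-mutant yeast strain. Growth was then read and compared against vehicle-treated controls.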
The nature of experiment [4]: NCI Yeast Anticancer Drug Screen. Data for the cln2 rad14 strain (AID 165).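 Further: 0% = growth equal to vehicle treated cultures.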 The settings on record: S. cerevisiae cln2 rad14 strain, stronger effect = higher value. The procedure, abridged:
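Each compound was tested on cln2 rad14 yeast. Inhibition of growth was calculated against vehicle-exposed controls.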

The nature of experiment [5]: NCI Yeast Anticancer Drug Screen. Data for the bub3 strain (AID 167). The settings on record: S. cerevisiae bub3 mutant strain, stronger effect = higher value. The essentials:
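Whole-cell yeast assay. The mutant strain was incubated with compounds, and growth inhibition was determined by comparison with vehicle-treated cells.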

Experiment [6] is described as follows: NCI Yeast Anticancer Drug Screen. Data for the mlh1 rad18 strain (AID 175). The settings on record: S. cerevisiae mlh1 rad18 strain growth inhibition, stronger effect = higher value. The procedure, abridged:
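Vehicle-treated cultures served as the reference for growth inhibition in a yeast strain carrying DNA damage repair alterations exposed to each compound.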

Setting [7] is: at 5.0 µM (retest, dose inferred, filed as 0.5).
[8] abbreviates: at 50.0 µM (retest, dose inferred, filed as 5.0).

The panel holds about 79,000 compounds, 15% with a hit somewhere; the sample as a whole holds those more often. Values without a mark were called inactive. Active and inactive are the calls of the source. No stated cut-off is given here; in the data, active means growth inhibition above about 70%; inactive means the rest.

For `COc1ccc(Cc2c(-c3ccc(C)cc3)n[nH]c(=O)c2C2C(=O)N(c3ccccc3)N=C2c2ccccc2)cc1` (stereo not given), the growth inhibition is 98% (active) in experiment [1] (setting [7]); 95% (active) in experiment [1] (setting [8]); 97% (active) in experiment [1] (at 50.0 µM); 99% (active) in experiment [2] (setting [7]); 96% (active) in experiment [2] (setting [8]); 95.3% (active) in experiment [2] (at 50.0 µM). In addition, the growth inhibition in experiment [3] (setting [7]) was 97% (active); in experiment [3] (setting [8]), 97% (active); in experiment [3] (at 50.0 µM), 98.2% (active); in experiment [4] (setting [7]), 98% (active); in experiment [4] (setting [8]), 97% (active); in experiment [4] (at 50.0 µM) it was 96% (active). The growth inhibition in experiment [5] (setting [7]) was 63%; in experiment [5] (setting [8]), 96% (active); in experiment [5] (at 50.0 µM), 97.5% (active); in experiment [6] (setting [7]) it was 47%; in experiment [6] (setting [8]), 94% (active); in experiment [6] (at 50.0 µM) it was 96% (active).
For `O=C1/C(=N/N=C(c2ccccc2)c2ccccc2)c2ccccc2-c2ccccc21`, the growth inhibition in experiment [1] (setting [7]) was 7%; in experiment [1] (setting [8]), 65%; in experiment [1] (at 50.0 µM), 60.9%; in experiment [2] (setting [7]) it was 1%; in experiment [2] (setting [8]), 14%; in experiment [2] (at 50.0 µM), 0.45%. Also, the growth inhibition was -1% in experiment [3] (setting [7]); 23% in experiment [3] (setting [8]); -2.6% in experiment [3] (at 50.0 µM); 2% in experiment [4] (setting [7]); -5% in experiment [4] (setting [8]); 0.15% in experiment [4] (at 50.0 µM). The growth inhibition in experiment [5] (setting [7]) is 7%; in experiment [5] (setting [8]), 27%; in experiment [5] (at 50.0 µM) it was 8.5%; in experiment [6] (setting [7]) it was 7%; in experiment [6] (setting [8]), 44%; in experiment [6] (at 50.0 µM), 72.3% (active).
For `CCCCCCCCCCCCCCCc1ncc(C)[nH]1`, the growth inhibition was 69% in experiment [1] (setting [7]); 69% in experiment [1] (setting [8]); 99.1% (active) in experiment [1] (at 50.0 µM); 72% (active) in experiment [2] (setting [7]); 99% (active) in experiment [2] (setting [8]); 99.4% (active) in experiment [2] (at 50.0 µM). Besides, the growth inhibition in experiment [3] (setting [7]) is 91% (active); in experiment [3] (setting [8]), 99% (active); in experiment [3] (at 50.0 µM), 99.4% (active); in experiment [4] (setting [7]), 28%; in experiment [4] (setting [8]), 98% (active); in experiment [4] (at 50.0 µM), 97.4% (active). In addition, the growth inhibition was 75% (active) in experiment [5] (setting [7]); 99% (active) in experiment [5] (setting [8]); 99.5% (active) in experiment [5] (at 50.0 µM); 50% in experiment [6] (setting [7]); 99% (active) in experiment [6] (setting [8]); 99% (active) in experiment [6] (at 50.0 µM).
Regarding `Nc1ccccc1Sc1ccc(C(F)(F)F)cc1[N+](=O)[O-]`, the growth inhibition in experiment [1] (setting [7]) was -1%; in experiment [1] (setting [8]), 23%; in experiment [1] (at 50.0 µM), 99.1% (active); in experiment [2] (setting [7]), 2%; in experiment [2] (setting [8]), 30%; in experiment [2] (at 50.0 µM) it was 99% (active). The growth inhibition is 0% in experiment [3] (setting [7]); 23% in experiment [3] (setting [8]); 99.2% (active) in experiment [3] (at 50.0 µM); -2% in experiment [4] (setting [7]); 22% in experiment [4] (setting [8]); 94.7% (active) in experiment [4] (at 50.0 µM). The growth inhibition in experiment [5] (setting [7]) is 6%; in experiment [5] (setting [8]) it was 26%; in experiment [5] (at 50.0 µM), 98.7% (active); in experiment [6] (setting [7]), -1%; in experiment [6] (setting [8]) it was 19%; in experiment [6] (at 50.0 µM) it was 98.9% (active).
Turning to `COc1ccccc1C1(c2ccccc2OC)OC(=O)c2ccccc21`, the growth inhibition in experiment [1] (setting [7]) is 3%; in experiment [1] (setting [8]), 14%; in experiment [1] (at 50.0 µM), 77.8% (active); in experiment [2] (setting [7]), -1%; in experiment [2] (setting [8]), 12%; in experiment [2] (at 50.0 µM), 60.6%. Moreover, the growth inhibition is 3% in experiment [3] (setting [7]); -18% in experiment [3] (setting [8]); 80.3% (active) in experiment [3] (at 50.0 µM); 1% in experiment [4] (setting [7]); 22% in experiment [4] (setting [8]); 69% in experiment [4] (at 50.0 µM). Further, the growth inhibition was -2% in experiment [5] (setting [7]); 17% in experiment [5] (setting [8]); 77.3% (active) in experiment [5] (at 50.0 µM); -6% in experiment [6] (setting [7]); 33% in experiment [6] (setting [8]); 76% (active) in experiment [6] (at 50.0 µM).
For the compound `Cc1[nH]ccc2c(C)c3nc4ccccc4c3cc12`, the growth inhibition in experiment [1] (setting [7]) was 47%; in experiment [1] (setting [8]), 97% (active); in experiment [1] (at 50.0 µM), 90% (active); in experiment [2] (setting [7]), 10%; in experiment [2] (setting [8]) it was 87% (active); in experiment [2] (at 50.0 µM), 88.3% (active). Moreover, the growth inhibition in experiment [3] (setting [7]) was 14%; in experiment [3] (setting [8]) it was 87% (active); in experiment [3] (at 50.0 µM), 90.5% (active); in experiment [4] (setting [7]), 4%; in experiment [4] (setting [8]), 82% (active); in experiment [4] (at 50.0 µM), 82.9% (active). Further, the growth inhibition in experiment [5] (setting [7]) is 9%; in experiment [5] (setting [8]), 73% (active); in experiment [5] (at 50.0 µM), 89% (active); in experiment [6] (setting [7]), 13%; in experiment [6] (setting [8]) it was 95% (active); in experiment [6] (at 50.0 µM) it was 90.3% (active).
With `O=S(=O)(Nc1ccccn1)c1ccc(N=Cc2c3ccccc3nc3cc(Cl)ccc23)cc1`, the growth inhibition was 2% in experiment [1] (setting [7]); 27% in experiment [1] (setting [8]); 98.8% (active) in experiment [1] (at 50.0 µM); 5% in experiment [2] (setting [7]); 18% in experiment [2] (setting [8]); 85.8% (active) in experiment [2] (at 50.0 µM). In addition, the growth inhibition in experiment [3] (setting [7]) was 1%; in experiment [3] (setting [8]), 1%; in experiment [3] (at 50.0 µM), 99.2% (active); in experiment [4] (setting [7]) it was 4%; in experiment [4] (setting [8]) it was -17%; in experiment [4] (at 50.0 µM), 97.5% (active). Also, the growth inhibition in experiment [5] (setting [7]) was 9%; in experiment [5] (setting [8]), 6%; in experiment [5] (at 50.0 µM), 57.6%; in experiment [6] (setting [7]), 5%; in experiment [6] (setting [8]), 6%; in experiment [6] (at 50.0 µM) it was 98.2% (active).
Turning to `COc1ccc(/C=N/n2c(C)nc3c(sc(=S)n3-c3ccccc3)c2=O)cc1`, the growth inhibition was 3% in experiment [1] (setting [7]); -12% in experiment [1] (setting [8]); 13.6% in experiment [1] (at 50.0 µM); -3% in experiment [2] (setting [7]); -6% in experiment [2] (setting [8]); 46.8% in experiment [2] (at 50.0 µM). The growth inhibition is 3% in experiment [3] (setting [7]); 23% in experiment [3] (setting [8]); 11.4% in experiment [3] (at 50.0 µM); -15% in experiment [4] (setting [7]); 4% in experiment [4] (setting [8]); 8.15% in experiment [4] (at 50.0 µM). Also, the growth inhibition in experiment [5] (setting [7]) is 12%; in experiment [5] (setting [8]) it was 29%; in experiment [5] (at 50.0 µM), 47.4%; in experiment [6] (setting [7]) it was 22%; in experiment [6] (setting [8]), -12%; in experiment [6] (at 50.0 µM) it was 10.8%.
As to `O=C(O)C1C(C(=O)O)C2C(=O)C=CC1N2Cc1ccccc1` (stereo not given), the growth inhibition in experiment [1] (setting [7]) was 11%; in experiment [1] (setting [8]), 46%; in experiment [1] (at 50.0 µM), 79.8% (active); in experiment [2] (setting [7]) it was 1%; in experiment [2] (setting [8]), 61%; in experiment [2] (at 50.0 µM) it was 81.2% (active). Moreover, the growth inhibition is 5% in experiment [3] (setting [7]); 65% in experiment [3] (setting [8]); 78.5% (active) in experiment [3] (at 50.0 µM); -8% in experiment [4] (setting [7]); 31% in experiment [4] (setting [8]); 46.3% in experiment [4] (at 50.0 µM). Moreover, the growth inhibition was 21% in experiment [5] (setting [7]); 73% (active) in experiment [5] (setting [8]); 91.4% (active) in experiment [5] (at 50.0 µM); 3% in experiment [6] (setting [7]); 76% (active) in experiment [6] (setting [8]); 87.8% (active) in experiment [6] (at 50.0 µM).
For the compound `Oc1ccccc1C1N(Cc2ccc(Cl)cc2)CCN1Cc1ccc(Cl)cc1`, the growth inhibition in experiment [1] (setting [7]) was 7%; in experiment [1] (setting [8]), 57%; in experiment [1] (at 50.0 µM), 18.2%; in experiment [2] (setting [7]), 7%; in experiment [2] (setting [8]), 58%; in experiment [2] (at 50.0 µM) it was 17.6%. Besides, the growth inhibition in experiment [3] (setting [7]) was 20%; in experiment [3] (setting [8]), 93% (active); in experiment [3] (at 50.0 µM), 46.5%; in experiment [4] (setting [7]), 14%; in experiment [4] (setting [8]) it was 58%; in experiment [4] (at 50.0 µM), 62.6%. Moreover, the growth inhibition was 22% in experiment [5] (setting [7]); 81% (active) in experiment [5] (setting [8]); 16.4% in experiment [5] (at 50.0 µM); 22% in experiment [6] (setting [7]); 70% (active) in experiment [6] (setting [8]); 18.4% in experiment [6] (at 50.0 µM).

Values taken from PubChem BioAssay (NCI).
